For 40 molecules, growth results are on record in PubChem BioAssay (NCI).

Compounds without any hit were thinned out: in the full panel of roughly 83,000, 20% have a hit.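 The endpoint reported here, percent growth, reads 100 for growth as untreated, 0 for no net growth and -100 for all cells dead.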 Values without a mark were called inactive. The source made the active and inactive calls. Rule for the calls: active = growth percent below 10; inactive = the rest.

For the first assay, the system named is PC-3 prostate. As to the kind of experiment: NCI-60 one-dose screen, 48 h (100 = growth as untreated, 0 = no growth, -100 = all killed). The note with it: 10 µM unless noted.
On to `CC(C)(C)C(=O)/C=C/c1ccc([N+](=O)[O-])cc1`, for which the growth was 55.3%. Same read-out and setting: in the case of `N#Cc1c(-c2ccccc2)nc2c(c(-c3ccccc3)nn2-c2ccccc2)c1-c1ccc(N2CCOCC2)cc1` it was 81.7%; in that of `Cc1ccc(C)n1/C=C/n1c(C)ccc1C`, 62.8%; in that of `CN(C)Cc1ccc(C(=O)Nc2ccc3ncnc(Nc4ccc(Oc5cccc(F)c5)c(Cl)c4)c3c2)cc1`, 3.54% (active). Regarding `O=c1[nH]cnc2c1C(c1ccc(Br)cc1)c1sc3c(F)cccc3c1O2` (stereo unspecified), the growth is 82.9%. The same measure, in the same setting: the same measure for `CS(=O)(=O)Nc1cncc(-c2ccc3ncnc(Nc4ccc(F)c(Cl)c4)c3c2)c1`: 34.5%; for `Cc1cc(N2CCN(C)CC2)nc(NCc2cc(Nc3ccnc4cc(Cl)ccc34)ccc2F)n1`: 28.6%; for `COc1ccc(-c2ccc(=O)oc2C#Cc2cc(OC)c(OC)c(OC)c2)cc1O`: 23.3%. Same read-out and setting: in the case of `COc1cc(/C=C2\C(=O)N(c3c(Cl)cccc3Cl)c3ccccc32)cc(OC)c1OCCCCCCn1c2ccccc2c(=O)c2ccccc21` it was 87.1%. On the same count and under the same terms, the same measure for `CC/C=C1/C(=O)C=C[C@@H]1C/C=C\CCCC(=O)OC`: 57%.

`COc1ccc2c(c1)c(-c1nonc1-c1cn(C)c3ccc(OC)cc13)cn2C`: the growth is 50.1%.

For the molecule `C=C1C(=O)O[C@H]2[C@H]1CC/C(COC(=O)/C=C\C(=O)NCc1ccc(Cn3c(=O)sn(-c4ccccc4)c3=O)cc1)=C\CC[C@@]1(C)O[C@@H]21`, the growth was 83.5%.

As for `Cc1nn(-c2ccccc2)c(/N=C/N(C)C)c1/C=C/C(=O)c1ccc(Cl)cc1`, the growth was 85.9%.

As to `C#CC#CC#CC#CC#CC#CC#CC#CCC1OCC(COC(=O)O[C@@H](C(=O)O[C@H]2C[C@@]3(O)[C@@H](OC(=O)c4ccccc4)[C@@H]4[C@]5(OC(C)=O)CO[C@@H]5C[C@H](O)[C@@]4(C)C(=O)[C@H](OC(C)=O)C(=C2C)C3(C)C)[C@@H](NC(=O)c2ccccc2)c2ccccc2)O1` (stereo partly specified), the growth is 19.4%. Same read-out and setting: the same measure for `COc1ccc(/C=C/C(=O)c2cc3c(N)c(C(=O)Nc4ccc(OC)cc4)sc3nc2C)cc1`: 32.3%; for `N=C(N)c1ccc(-c2ccc(-c3ccc(Cl)cc3)o2)o1`: 43.9%; for `COc1ccc(-c2nnc(SCC(=O)Nc3ccc(/C(C)=N\O)cc3)n2-c2ccccc2)cc1OC`: 110%.

Take `Cc1ccc(-c2nc(C#N)c(S(=O)(=O)NCCO)o2)cc1`: the growth is 61.7%. Consider `N#CC(C#N)N=Nc1ccc(Cl)cc1Cl`, for which the growth is 78.7%.

`C=CCOC(=O)C1=C(C)NC(=O)NC1c1c(Cl)n(C)c2ccccc12` (stereo unspecified): the growth is 89.2%. Regarding `CCCCCCCCn1ccc2cc(NC(=O)Cn3cc(CN4CCCCCC4)nn3)ccc21`, the growth was 40%. The same measure, in the same setting: the same measure for `O=C(CN1C(=O)NC2NC(=O)NC21)N/N=C/c1ccc(Cl)cc1Cl` (stereo unspecified): 103%. As to `COc1cc(C2=NN(C(C)=O)C(c3ccc(N(C)C)cc3)C2)cc(OC)c1OC` (stereo unspecified), the growth is 105%. For `COc1cccc(/C=C/C(=O)c2cc3c(N)c(C(=O)Nc4cccc(Cl)c4C)sc3nc2C)c1`, the growth is 13.9%. With `CCCn1c(=S)sc2c1nc(C)n1c(Nc3ccccc3)nnc21`, the growth was 93.5%. Still for that read-out and setting: in the case of `OC(c1ccccc1)(c1ccccc1)c1ccccc1-c1ccccc1` it was 86%.

In another assay the test system is SK-MEL-5 melanoma. The description is as above. The following applies: 10 µM unless noted.
Turning to `NC(=O)c1c(NC(=O)c2ccc(Cl)cc2)sc2c1CCC(=O)C2`, the growth is 99.1%. With `COc1ccc(/C(C)=C(\c2ccc(OCCN3CCCCCC3)cc2)c2ccc(OC(=O)c3ccccc3)cc2)cc1`, the growth was 42.8%. In the case of `Clc1ccc(-c2cn3ccsc3n2)c(Cl)c1Cl`, the growth is 79.8%. On the same count and under the same terms, in the case of `COc1ccc(Cl)cc1Nc1nc(C(F)(F)F)ccc1C(=O)N/N=C/c1ccccc1Cl` it was 3.59% (active); in that of `Cc1cc(C)cc(Nc2ccc([N+](=O)[O-])c(NCCN3CCOCC3)n2)c1`, -20.3% (active); in that of `C=CCn1c(SCC(=O)Nc2ccc(C(=O)/C=C/c3cc(OC)c(OC)c(OC)c3)cc2)nnc1-c1cc(-c2ccc(OC)cc2)nc2ccccc12`, 94.9%.

For `C#CCOc1cccc(-c2ncc3cc(NC(=O)CCl)ccc3n2)c1`, the growth was -65.2% (active). Turning to `Cn1cc(-c2nn3cc(-c4ccccc4)nc3s2)c2ccccc21`, the growth was 65.5%. On the same count and under the same terms, the same measure for `Cc1cc2nc3c4ccccc4n(CCN(C)C)c3nc2cc1C`: 6.22% (active).

With `CCC(C)Nc1ccc(NC(C)CC)cc1` (stereo unspecified), the growth was 100%. Same read-out and setting: the same measure for `O=C(CCCCCCN1CC(=O)N2[C@@H](C3CCCCC3)c3[nH]c4ccccc4c3C[C@H]2C1=O)NO`: 66%. Same read-out and setting: the same measure for `C(/C=C/c1ccccc1)=Nc1ccc(CCc2ccc(N=C/C=C/c3ccccc3)cc2)cc1`: 96.6%; for `Cc1c2ccccc2nc2c1ccc1cccnc12`: 53%; for `Cc1ncc(C(=O)Nc2ccc(CN3CCN(C)CC3)c(C(F)(F)F)c2)cc1C#Cc1cnc(N)c2cnccc12`: -20.8% (active). Take `CC(C)(C)C(=O)/C=C/c1ccc([N+](=O)[O-])cc1`: the growth is 81.7%. As for `N#Cc1c(-c2ccccc2)nc2c(c(-c3ccccc3)nn2-c2ccccc2)c1-c1ccc(N2CCOCC2)cc1`, the growth was 98.8%. On to `Cc1ccc(C)n1/C=C/n1c(C)ccc1C`, for which the growth was 98.7%. For the molecule `CN(C)Cc1ccc(C(=O)Nc2ccc3ncnc(Nc4ccc(Oc5cccc(F)c5)c(Cl)c4)c3c2)cc1`, the growth was -82.6% (active). Same read-out and setting: the same measure for `O=c1[nH]cnc2c1C(c1ccc(Br)cc1)c1sc3c(F)cccc3c1O2` (stereo unspecified): 98.7%. Still for that read-out and setting: in the case of `CS(=O)(=O)Nc1cncc(-c2ccc3ncnc(Nc4ccc(F)c(Cl)c4)c3c2)c1` it was -50.1% (active); in that of `Cc1cc(N2CCN(C)CC2)nc(NCc2cc(Nc3ccnc4cc(Cl)ccc34)ccc2F)n1`, -98% (active); in that of `COc1ccc(-c2ccc(=O)oc2C#Cc2cc(OC)c(OC)c(OC)c2)cc1O`, -13.6% (active). Still for that read-out and setting: the same measure for `COc1cc(/C=C2\C(=O)N(c3c(Cl)cccc3Cl)c3ccccc32)cc(OC)c1OCCCCCCn1c2ccccc2c(=O)c2ccccc21`: 96.1%; for `CC/C=C1/C(=O)C=C[C@@H]1C/C=C\CCCC(=O)OC`: 9.82% (active).

On to `COc1ccc2c(c1)c(-c1nonc1-c1cn(C)c3ccc(OC)cc13)cn2C`, for which the growth was 38%. On the same count and under the same terms, in the case of `C=C1C(=O)O[C@H]2[C@H]1CC/C(COC(=O)/C=C\C(=O)NCc1ccc(Cn3c(=O)sn(-c4ccccc4)c3=O)cc1)=C\CC[C@@]1(C)O[C@@H]21` it was 106%; in that of `Cc1nn(-c2ccccc2)c(/N=C/N(C)C)c1/C=C/C(=O)c1ccc(Cl)cc1`, 89.3%.

As for `C#CC#CC#CC#CC#CC#CC#CC#CCC1OCC(COC(=O)O[C@@H](C(=O)O[C@H]2C[C@@]3(O)[C@@H](OC(=O)c4ccccc4)[C@@H]4[C@]5(OC(C)=O)CO[C@@H]5C[C@H](O)[C@@]4(C)C(=O)[C@H](OC(C)=O)C(=C2C)C3(C)C)[C@@H](NC(=O)c2ccccc2)c2ccccc2)O1` (stereo partly specified), the growth is 23.4%. Regarding `COc1ccc(/C=C/C(=O)c2cc3c(N)c(C(=O)Nc4ccc(OC)cc4)sc3nc2C)cc1`, the growth is 9.81% (active). Still for that read-out and setting: the same measure for `N=C(N)c1ccc(-c2ccc(-c3ccc(Cl)cc3)o2)o1`: 76%; for `COc1ccc(-c2nnc(SCC(=O)Nc3ccc(/C(C)=N\O)cc3)n2-c2ccccc2)cc1OC`: 94.6%; for `Cc1ccc(-c2nc(C#N)c(S(=O)(=O)NCCO)o2)cc1`: 75%. Still for that read-out and setting: in the case of `N#CC(C#N)N=Nc1ccc(Cl)cc1Cl` it was 99.8%. The same measure, in the same setting: in the case of `C=CCOC(=O)C1=C(C)NC(=O)NC1c1c(Cl)n(C)c2ccccc12` (stereo unspecified) it was 102%; in that of `CCCCCCCCn1ccc2cc(NC(=O)Cn3cc(CN4CCCCCC4)nn3)ccc21`, 0.757% (active); in that of `O=C(CN1C(=O)NC2NC(=O)NC21)N/N=C/c1ccc(Cl)cc1Cl` (stereo unspecified), 99.5%. With `COc1cc(C2=NN(C(C)=O)C(c3ccc(N(C)C)cc3)C2)cc(OC)c1OC` (stereo unspecified), the growth was 91.1%.

`COc1cccc(/C=C/C(=O)c2cc3c(N)c(C(=O)Nc4cccc(Cl)c4C)sc3nc2C)c1`: the growth was -31.3% (active). As to `CCCn1c(=S)sc2c1nc(C)n1c(Nc3ccccc3)nnc21`, the growth is 35%. Turning to `OC(c1ccccc1)(c1ccccc1)c1ccccc1-c1ccccc1`, the growth was 96.4%.
